The text below walks through data of PubChem BioAssay (NCI).

This is part of a sample that, as a whole, favours compounds with a hit. Of some 83,000 tested, about 20% had one in any assay.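 The test compound was applied at a single concentration to cells in 96-well plates for 48 hours, and percent growth was recorded.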 A number with no mark means an inactive call. Active and inactive are the calls of the source. Rule for the calls: active = growth percent below 10; inactive = the rest.

Common to all, as to assay: NCI-60 one-dose screen, 48 h (100 = growth as untreated, 0 = no growth, -100 = all killed)
Holding throughout (settings): 10 µM

Assay [1] has as its system SR leukemia.
Assay [2] deals with RPMI-8226 leukemia.
Assay [3] has as its system OVCAR-8 ovarian.
Assay [4] deals with OVCAR-5 ovarian.
The subject of assay [5] is OVCAR-4 ovarian.
The test system of assay [6] is SK-OV-3 ovarian.
The test system of assay [7] is OVCAR-3 ovarian.
Assay [8] deals with HS 578T breast.
Assay [9] relates to NCI/ADR-RES ovarian.
Assay [10] concerns T-47D breast.
Assay [11] deals with BT-549 breast.
Assay [12] deals with MDA-MB-435 melanoma.
The subject of assay [13] is SW-620 colon.
For assay [14], the system named is MCF7 breast.
Assay [15] deals with HCT-116 colon.
Assay [16] concerns HCC-2998 colon.
For assay [17], the system named is KM12 colon.
Assay [18] concerns IGROV1 ovarian.

With `O=C1CC[C@@H](C(=O)N[C@H]2CSSC[C@@H](C(=O)N/C=C/c3ccc(O)cc3)NC(=O)[C@H](Cc3ccccc3)NC(=O)[C@@H]3CCCN3C(=O)[C@@H]3CCCN3C2=O)N1`, the growth in [1] is 99.1%; in assay [2], 96.1%; in assay [3], 100%; in assay [4], 102%; in [5], 112%; in assay [6] it was 93.2%. Moreover, the growth in assay [7] was 106%; in assay [8], 94.4%; in [9] it was 97.8%; in [10] it was 78.3%; in assay [11], 120%; in [12] it was 104%. Moreover, the growth in [13] was 97.2%; in assay [14], 96.8%; in assay [15], 99.7%; in [16] it was 98.9%; in assay [17], 97.9%.

Turning to `NCCNc1ccc2cc(-c3nc4ccccc4[nH]3)c(=O)oc2c1`, the growth in [1] was 86.2%; in [2], 95.7%; in assay [3], 98.2%; in assay [4], 101%; in assay [5] it was 86.1%; in assay [6], 104%. For the same compound, the growth in assay [7] was 98.7%; in assay [8] it was 91.6%; in [9], 95.1%; in assay [10] it was 82.2%; in [11], 84.9%; in assay [12] it was 101%. In addition, the growth in assay [13] was 103%; in assay [14], 80.9%; in assay [15], 93.9%; in assay [16] it was 97.9%; in assay [17], 99.8%.

On to `CC(C)OP(=O)(O)c1ncc(-c2ccc(C(F)(F)F)cc2)c(NC2CCCCCC2)n1`, for which the growth in assay [1] is 86.3%; in assay [2], 8.81% (active); in assay [3], 52.3%; in [4] it was 84.6%; in assay [5], 52%; in assay [6], 85.2%. In addition, the growth was 12.1% in [7]; 81.7% in assay [8]; 97.5% in assay [9]; 41.7% in assay [10]; 86.6% in [11]; 62.7% in [12]. Further, the growth in assay [13] is 54.7%; in [14], 51.1%; in assay [15] it was 53.1%; in assay [16], 89.8%; in assay [17], 48%.

Turning to `CC(=O)c1ccc(NCn2nc(-c3ccc(Cl)cc3)oc2=S)cc1`, the growth in assay [1] is 85.1%; in assay [2], 105%; in assay [3], 105%; in [4] it was 85.2%; in [5] it was 113%; in assay [6], 94.4%. The growth is 108% in assay [7]; 96.2% in assay [8]; 101% in [9]; 80% in assay [10]; 99.1% in assay [11]; 105% in [12]. In addition, the growth in [13] was 104%; in assay [14], 95.7%; in [15], 93.3%; in assay [16], 99.7%; in [17], 93.1%.

Turning to `COc1ccc(-c2nnc(SC/C(=N\O)c3ccccc3)o2)cc1`, the growth in assay [1] is 100%; in assay [2], 88.8%; in assay [3], 107%; in assay [4] it was 108%; in assay [5], 104%; in assay [6], 87.9%. The growth in assay [7] was 99.1%; in [8], 94%; in [9], 91.2%; in assay [10] it was 91.8%; in [11], 100%; in assay [12] it was 106%. The growth in assay [13] was 103%; in [14], 104%; in assay [15] it was 91.6%; in assay [16], 94%; in assay [17], 86.2%.

In the case of `CN(C)c1ccc2c(c1)OC(N)=C(C#N)C2c1ccc2c(c1)CCCN2C` (stereo not given), the growth in assay [1] is 29.5%; in [2], 34.5%; in assay [3] it was 30.9%; in [4], 78.2%; in assay [5], 56.3%; in assay [6], 24.4%. Also, the growth in assay [7] was 3.67% (active); in [8], 20.1%; in [9], 0.712% (active); in assay [10], 44.5%; in [11], 49.4%; in assay [12], -5.69% (active). Also, the growth in assay [13] is 35%; in assay [14], 18.1%; in assay [15] it was 7.88% (active); in [16], 26.7%; in [17], 23.1%.

`COc1ccc(-c2n/c(=C\c3c(O)[nH]c4ccccc34)cc3c2=Nc2ccccc2-3)cc1`: the growth in assay [1] was 6.48% (active); in assay [2], 24.7%; in [3], 20.1%; in [4], 89.1%; in assay [5] it was 5.98% (active); in [6], 93.5%. Besides, the growth was 85.6% in assay [18]; 80.7% in assay [8]; 5.95% (active) in assay [9]; 84.8% in [10]; 78.4% in assay [11]; 4.87% (active) in assay [12]. The growth in [13] is -6.59% (active); in [14], -22% (active); in [15] it was -87.3% (active); in [16], 17.8%; in assay [17], 5.41% (active).

With `Cc1cc(/C=C2\SC(=Nc3ccccc3)N(C3CCCC3)C2=O)c(C)n1-c1ccc(Cl)cc1`, the growth was -36.8% (active) in assay [1]; -43.3% (active) in [2]; -38% (active) in assay [3]; -24.9% (active) in assay [4]; -35.3% (active) in assay [5]; -90.5% (active) in [6]. Moreover, the growth was -85.1% (active) in assay [7]; -12.8% (active) in assay [8]; 0.0476% (active) in assay [9]; -49.3% (active) in assay [10]; -57.6% (active) in assay [11]; -82.4% (active) in assay [12]. The growth in assay [13] was -61.6% (active); in assay [14], -56.5% (active); in assay [15], -50.5% (active); in assay [16], -83.8% (active).
